Test results published in PubChem BioAssay AID1159580 (chemical genetic matrix, 2015).
“And” between values parts separate entries of the source, which are not always exact repeats. Identical values can stand only once. About 2,000 (36%) of roughly 5,500 compounds were called active. Another 18% or so got no clear call; they are omitted. No stated cut-off is given here; in the data, active means normalized growth mostly below about 0.91 (no sharp cut-off); inconclusive means no clear call, values can overlap the other calls; inactive means mostly above about 0.92. Some of the results follow.

Assay: chemical genetic growth profiling, strain panel (AID 1159580);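 further: tested at 20 µM; growth read once vehicle control cultures reached saturation at 30 °C; 1 = growth at the plate median or of vehicle wells; lower values mean less growth of the strain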
Settings: S. cerevisiae deletion strains, growth OD

Measured: normalized growth

Oc1ccc(Cl)cc1Cc1cc(Cl)ccc1O
active: locus YAL013W, strain DEP1, hits give low values 0.0573 | locus YAL021C, strain ccr4, hits give low values 0.0695 | locus YAL026C, strain drs2, hits give low values 0.0747 | locus YAL030W, strain snc1, hits give low values 0.0569 | locus YBL061C, strain skt5, hits give low values 0.0645 | locus YBR009C, strain hhf1, hits give low values 0.0651 | locus YBR021W, strain FUR4, hits give low values 0.253 | locus YBR023C, strain chs3, hits give low values 0.07 | locus YBR171W, strain sec66, hits give low values 0.124 | locus YBR229C, strain ROT2, hits give low values 0.0685 | locus YBR231C, strain swc5, hits give low values 0.0629 | locus YBR279W, strain paf1, hits give low values 0.0982 | locus YCL011C, strain gbp2, hits give low values 0.0575 | locus YCL016C, strain dcc1, hits give low values 0.0745 | locus YCL029C, strain bik1, hits give low values 0.0624 | locus YCL061C, strain MRC1, hits give low values 0.107 | locus YCL069W, strain vba3, hits give low values 0.0848 | locus YCR088W, strain abp1, hits give low values 0.0882 | locus YDL005C, strain med2, hits give low values 0.0747 | locus YDL035C, strain GPR1, hits give low values 0.0712 | locus YDL040C, strain nat1, hits give low values 0.0791 | locus YDL074C, strain BRE1, hits give low values 0.092 | locus YDL101C, strain DUN1, hits give low values 0.0631 | locus YDL134C, strain PPH21, hits give low values 0.0596 | locus YDL185W, strain tfp1, hits give low values 0.0573 | locus YDL192W, strain arf1, hits give low values 0.0725 | locus YDR001C, strain nth1, hits give low values 0.107 | locus YDR069C, strain doa4, hits give low values 0.0709 | locus YDR101C, strain arx1, hits give low values 0.0668 | locus YDR137W, strain rgp1, hits give low values 0.0823 | locus YDR150W, strain NUM1, hits give low values 0.141 | locus YDR159W, strain sac3, hits give low values 0.0887 | locus YDR162C, strain NBP2, hits give low values 0.0492 | locus YDR195W, strain ref2 0.12 | locus YDR297W, strain sur2, hits give low values 0.0586 | locus YDR318W, strain mcm21, hits give low values 0.0649 | locus YDR334W, strain swr1, hits give low values 0.0861 | locus YDR335W, strain msn5, hits give low values 0.0832 | locus YDR388W, hits give low values 0.0554 | locus YDR392W, strain spt3, hits give low values 0.0992 | locus YDR502C, strain sam2, hits give low values 0.0624 | locus YEL003W, strain gim4, hits give low values 0.0565 | locus YEL037C, strain rad23, hits give low values 0.271 | locus YEL061C, strain CIN8 (second series), hits give low values 0.0757 | locus YEL061C, strain CIN8, hits give low values 0.0536 | locus YER015W, strain faa2, hits give low values 0.0622 | locus YER016W, strain bim1, hits give low values 0.0644 | locus YER110C, hits give low values 0.0746 | locus YER111C, strain swi4, hits give low values 0.0777 | locus YER155C, strain BEM2 (second series), hits give low values 0.109 | locus YER155C, strain BEM2, hits give low values 0.0649 | locus YER167W, strain BCK2, hits give low values 0.0527 | locus YFR010W, strain ubp6, hits give low values 0.185 | locus YGL078C, strain dbp3, hits give low values 0.0765 | locus YGL086W, strain mad1, hits give low values 0.0581 | locus YGL167C, strain pmr1, hits give low values 0.0782 | locus YGL173C, strain kem1, hits give low values 0.101 | locus YGL227W, strain vid30, hits give low values 0.0709 | locus YGL240W, strain doc1, hits give low values 0.08 | locus YGL248W, strain PDE1, hits give low values 0.0764 | locus YGL253W, strain hxk2, hits give low values 0.0817 | locus YGR078C, strain PAC10, hits give low values 0.0754 | locus YGR135W, strain pre9, hits give low values 0.0765 | locus YGR229C, strain SMI1, hits give low values 0.0636 | locus YGR252W, strain gcn5, hits give low values 0.146 | locus YHR013C, strain ard1, hits give low values 0.109 | locus YHR027C, strain rpn1, hits give low values 0.0641 | locus YHR030C, strain SLT2, hits give low values 0.0512 and 0.0939 | locus YHR079C, strain IRE1 (second series), hits give low values 0.0561 | locus YHR079C, strain IRE1, hits give low values 0.102 | locus YHR094C, strain hxt1, hits give low values 0.0607 | locus YHR129C, strain ARP1, hits give low values 0.0651 | locus YHR142W, strain chs7, hits give low values 0.0876 | locus YHR200W, strain rpn10, hits give low values 0.0673 | locus YIL066C, strain RNR3, hits give low values 0.0647 | locus YIL073C, strain SPO22, hits give low values 0.114 | locus YIL125W, strain kgd1, hits give low values 0.0642 | locus YIR030C, strain dcg1, hits give low values 0.0657 | locus YJL092W, strain hpr5, hits give low values 0.111 | locus YJL095W, strain BCK1 (second series), hits give low values 0.057 | locus YJL095W, strain BCK1, hits give low values 0.0553 and 0.0954 | locus YJL115W, strain asf1, hits give low values 0.201 | locus YJL129C, strain trk1, hits give low values 0.0878 | locus YJL134W, strain LCB3, hits give low values 0.0583 | locus YJL154C, strain vps35, hits give low values 0.0851 | locus YJL164C, strain tpk1, hits give low values 0.0647 | locus YJL166W, strain qcr8, hits give low values 0.0615 | locus YJL168C, strain set2, hits give low values 0.0792 | locus YJL187C, strain SWE1 (second series), hits give low values 0.0719 | locus YJL187C, strain SWE1, hits give low values 0.0599 | locus YJR043C, strain POL32, hits give low values 0.0779 | locus YJR066W, strain TOR1, hits give low values -0.000659
